In PubChem BioAssay one finds composite z-score and z-score data, which are given here for 36 compounds.

Each structure is given as a SMILES string. Unmarked numbers belong to inactive results. Unless noted, no rule for the calls is given here.
Also: test concentration not given here.

For one experiment, the target named is Dihydroorotate dehydrogenase (quinone), mitochondrial (Plasmodium falciparum (isolate 3D7)) (UniProt Q08210). Kind of experiment: PfDHODH enzyme inhibitors, primary screen, biochemical, C-terminal His tag, absorbance 600 nm (AID 1175).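 Also: recombinant parasite enzyme with a five histidine tag at its C terminus.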 The following applies: DCIP absorbance 600 nm, higher = more signal, called active from +8 up or from −8 down.
Sequence of Dihydroorotate dehydrogenase (quinone), mitochondrial (Plasmodium falciparum (isolate 3D7)) (Q08210 whole entry, looked up): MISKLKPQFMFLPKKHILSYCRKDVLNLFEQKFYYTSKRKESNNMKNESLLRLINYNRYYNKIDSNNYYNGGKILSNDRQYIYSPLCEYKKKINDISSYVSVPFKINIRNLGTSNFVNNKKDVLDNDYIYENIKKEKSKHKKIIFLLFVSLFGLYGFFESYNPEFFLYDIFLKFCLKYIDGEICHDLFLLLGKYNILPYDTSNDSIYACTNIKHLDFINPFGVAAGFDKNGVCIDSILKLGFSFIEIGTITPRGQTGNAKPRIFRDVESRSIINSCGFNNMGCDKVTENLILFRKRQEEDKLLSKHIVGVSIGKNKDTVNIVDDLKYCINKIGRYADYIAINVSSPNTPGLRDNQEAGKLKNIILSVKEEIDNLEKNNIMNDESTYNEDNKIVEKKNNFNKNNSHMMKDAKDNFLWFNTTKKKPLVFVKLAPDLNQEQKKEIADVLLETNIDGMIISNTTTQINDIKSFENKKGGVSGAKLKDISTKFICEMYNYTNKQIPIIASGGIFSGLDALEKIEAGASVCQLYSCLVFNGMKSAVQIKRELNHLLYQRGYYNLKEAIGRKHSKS
As to `COC(=O)[C@@]1(Cc2ccc(OC)cc2)[C@H]2c3cc(C(=O)N4CCCC4)n(Cc4ccc(O)c(OC)c4)c3C[C@H]2CN1C(=O)c1ccccc1`, the composite z-score was 0.191.
With `COC(=O)[C@@]1(Cc2ccc(OC)cc2)[C@H]2c3cc(C(=O)N4CCCC4)n(Cc4ccc(C)c(F)c4F)c3C[C@H]2CN1C(=O)c1ccccc1`, the composite z-score is 0.104.
As to `C=CCOC(=O)[C@H]1[C@@H]2C(=O)O[C@@H](c3ccccc3)[C@@H](c3ccccc3)N2[C@@H](c2ccc(OCCOC(=O)[C@@H]3C[C@@H]4C(=O)N[C@@H](CCCCNC(C)=O)C(=O)N4[C@@H]3c3ccc(O)cc3)cc2)[C@]12C(=O)Nc1ccccc12`, the composite z-score was 0.0572.
Consider `COC(=O)[C@@]1(Cc2ccc(OC)cc2)[C@H]2c3cc(C(=O)N(C)C)n(Cc4ccc(S(C)(=O)=O)cc4)c3C[C@H]2CN1C(=O)c1ccccc1`, for which the composite z-score was -1.4.
In the case of `CC(C)=CCN[C@H](CO)c1ccccc1`, the composite z-score was -2.14.
In the case of `COC(=O)[C@@]1(Cc2ccc(F)cc2)[C@H]2c3cc(C(=O)N4CCCC4)n(Cc4ccc(S(C)(=O)=O)cc4)c3C[C@H]2CN1C(=O)c1ccccc1`, the composite z-score was -0.159.
`COc1ccc(C#Cc2ccc3c(c2)[C@]2(C(=O)N3)[C@H](C(=O)Nc3nc4ccccc4s3)[C@H]3C(=O)O[C@H](c4ccccc4)[C@H](c4ccccc4)N3[C@@H]2c2ccc(O)cc2)cc1`: the composite z-score was -2.08.
As for `[N-]=[N+]=Nc1ccccc1[C@H]1OC(c2ccc(OCCCO)cc2)=N[C@@]1(CCS(=O)(=O)c1ccccc1)C(N)=O`, the composite z-score is 0.22.
As to `CC(C)c1ccc(NN2C(C(O)c3ccc(B(O)O)cc3)C=CC3C(=O)N(c4ccccc4)C(=O)C32)cc1` (configuration not stated), the composite z-score is -0.388.
Still for that read-out and setting: to `COC(=O)[C@@]1(Cc2ccc(F)cc2)[C@H]2c3cc(C(=O)N(C)C)n(Cc4ccccc4)c3C[C@H]2CN1C(=O)c1ccccc1` belongs 0.151; to `[N-]=[N+]=Nc1ccccc1[C@@H]1OC(c2ccc(OCCCO)cc2)=N[C@]1(Cc1ccccc1)C(=O)N1CCOCC1`, 0.291.
Consider `CN(C)C(=O)[C@]1(Cc2ccccc2N=[N+]=[N-])N=C(c2ccc(OCCCO)cc2)O[C@@H]1c1ccccc1N=[N+]=[N-]`, for which the composite z-score is -0.828.
As to `CC(C)NC(=O)[C@@]1(c2ccc([N+](=O)[O-])cc2)CC(=O)N(C2CCCCC2)[C@@H]1c1ccc(CO)cc1I`, the composite z-score is 0.968.
`COCCOC(=O)N1C(=O)[C@@]2(c3cc(C#Cc4ccc(OC)cc4)ccc31)[C@H](c1ccc(OCCO)cc1)N1[C@H](c3ccccc3)[C@H](c3ccccc3)OC(=O)[C@H]1[C@@H]2C(=O)N1CCN(c2ncccn2)CC1`: the composite z-score was -1.76.
Still for that read-out and setting: the value for `CCC[C@@H]1C[C@@]1(CCC)[C@@H](NC(=O)c1ccccc1)c1cccc(Cl)c1` was 0.249; that for `[N-]=[N+]=Nc1ccccc1[C@H]1OC(c2ccc(OCCCO)cc2)=N[C@@]1(CCS(=O)(=O)c1ccccc1)C(=O)NCC(O)CO` (some centres not stated) was 1.01.
Regarding `O=C1N[C@@H](Cc2ccccc2)C(=O)N2[C@@H]1C[C@@H](C(=O)O)[C@H]2c1cccc(OCCO)c1`, the composite z-score is -2.58.
Consider `COc1ccc([Si](C)(C)[C@@H]2[C@@H](CC(=O)N3CCC[C@H]3CO)O[C@]3(C(=O)N(c4ccccc4)c4ccccc43)[C@H]2C)cc1`, for which the composite z-score is -1.27.
As to `CC(C)N1C(=O)C[C@@](C(=O)NCC(F)(F)F)(c2ccc([N+](=O)[O-])cc2)[C@H]1c1ccc(CO)cc1`, the composite z-score is -0.297.
`CN1C(=O)C2C=CC(C(O)C#Cc3ccccc3)N(N3CCCCC3)C2C1=O` (configuration not stated): the composite z-score was -1.07.
Turning to `C=C(C)[C@@H]1CC=C(C(O)C2C=CC3C(=O)N(C)C(=O)C3N2Nc2ccccc2)CC1` (some centres not stated), the composite z-score was 0.849.
For the compound `C=CCOC(=O)[C@@H]1[C@H]2C(=O)O[C@H](c3ccccc3)[C@H](c3ccccc3)N2[C@H](c2ccc(OCCOC(=O)[C@@H]3C[C@@H]4C(=O)NCC(=O)N4[C@@H]3c3ccc(O)cc3)cc2)[C@@]12C(=O)Nc1ccc(I)cc12`, the composite z-score is -0.365.
Consider `COC(=O)[C@@]1(Cc2ccc(OC)cc2)[C@H]2c3cc(C(=O)N(C)C)n(CCc4ccccn4)c3C[C@H]2CN1C(=O)c1ccccc1`, for which the composite z-score was -0.0595.

Tested on in the next experiment: not listed separately
The experiment is described as follows: P. aeruginosa biofilm formation inhibitors, primary screen, strain PAO1, LB-PBS medium, absorbance 600 nm (AID 1176). The following applies: P. aeruginosa PAO1 growth/biofilm, A600, 12 h; higher = more signal.
As to `O=C1C2C=CC(C(O)Cc3ccccc3)N(n3cnnc3)C2C(=O)N1Cc1ccccc1` (configuration not stated), the z-score is -0.253.
Take `Cc1ccc(S[C@]2(C(=O)NCCCN(C)C)CC(=O)N(Cc3ccccc3C(F)(F)F)[C@@H]2c2ccc(CO)cc2)cc1`: the z-score is -0.0807.
Take `COc1cc(C(O)C2C=CC3C(=O)NC(=O)C3N2Nc2ccccn2)cc(OC)c1OC` (configuration not stated): the z-score is 1.16.
Regarding `C=CCNC(=O)[C@H]1[C@@H]2C(=O)O[C@@H](c3ccccc3)[C@@H](c3ccccc3)N2[C@@H](c2ccccc2OCCO)[C@]12C(=O)Nc1ccc(C#CCC(C(=O)OC)C(=O)OC)cc12`, the z-score was 2.07.
`COCCOC(=O)N1C(=O)[C@@]2(c3cc(C#CCNC(N)=O)ccc31)[C@H](C(=O)N1CCN(c3ncccn3)CC1)[C@H]1C(=O)O[C@H](c3ccccc3)[C@H](c3ccccc3)N1[C@@H]2c1ccc(OCCO)cc1`: the z-score was 2.43.
Regarding `CCOC(=O)C[C@H]1[C@H](OC(=O)c2ccc(C(=O)c3ccccc3)cc2)[C@@H](NC(=O)c2ccc3ccccc3c2)c2cc(OCCCO)ccc2N1C(=O)Cc1ccc(OC)cc1`, the z-score is -0.382.
Regarding `C[C@H]1NC(=O)[C@@]23C(=O)N[C@@H](Cc4ccccc4)C2[C@H](C)[C@@]2(C)O[C@H]2C3/C=C/C/C=C\CNC(=O)[C@@H]2CCCN2C1=O` (some centres not stated), the z-score was -0.0126.
On the same count and under the same terms, the value for `C=C(CCCC)/C(=C/C[C@@H](OC(=O)c1ccncc1)c1ccc(OCCO)cc1)c1cc(C(=O)OC)ccc1OC` was -0.39; that for `CN1C(=O)C2C=CC(C(O)c3ccc([N+](=O)[O-])cc3)N(N3CCCCC3)C2C1=O` (configuration not stated) was 0.711.
With `CC(C)C(=C=CC[C@H](O)c1ccc(OCCO)cc1)CCO`, the z-score was 0.825.
Same read-out and setting: the value for `C[C@H]1C2[C@H](Cc3ccccc3)NC(=O)[C@]23C(=O)N[C@H](Cc2ccccc2)C(=O)N2CCC[C@H]2C(=O)NC/C=C\C/C=C/C3[C@@H]2O[C@]12C` (some centres not stated) was 1.01.
As to `CN(C)CCCCCCNC(=O)[C@H]1C[C@H]2C(=O)N[C@@H](CCCCN)C(=O)N2[C@H]1c1cccc(OCCO)c1`, the z-score is 0.0346.
For the compound `C=CCC(OC(C)=O)[C@@H]1[C@@H](N(Cc2cc3ccccc3o2)C(=O)c2cccc3ccccc23)c2cc(OCCCO)ccc2N1C(=O)c1ccc(-c2ccccc2)cc1` (some centres not stated), the z-score is -1.27.
`COC(=O)[C@@]1(Cc2ccc(OC)cc2)[C@H]2c3cc(C(=O)N4CCCC4)n(Cc4ccc(O)c(OC)c4)c3C[C@H]2CN1C(=O)c1ccccc1`: the z-score is 0.591.
The same measure, in the same setting: to `COC(=O)[C@@]1(Cc2ccc(OC)cc2)[C@H]2c3cc(C(=O)N4CCCC4)n(Cc4ccc(C)c(F)c4F)c3C[C@H]2CN1C(=O)c1ccccc1` belongs -0.843.
`C=CCOC(=O)[C@H]1[C@@H]2C(=O)O[C@@H](c3ccccc3)[C@@H](c3ccccc3)N2[C@@H](c2ccc(OCCOC(=O)[C@@H]3C[C@@H]4C(=O)N[C@@H](CCCCNC(C)=O)C(=O)N4[C@@H]3c3ccc(O)cc3)cc2)[C@]12C(=O)Nc1ccccc12`: the z-score was 1.83.
As for `COC(=O)[C@@]1(Cc2ccc(OC)cc2)[C@H]2c3cc(C(=O)N(C)C)n(Cc4ccc(S(C)(=O)=O)cc4)c3C[C@H]2CN1C(=O)c1ccccc1`, the z-score was 2.2.
As for `CC(C)=CCN[C@H](CO)c1ccccc1`, the z-score was -0.517.
With `COC(=O)[C@@]1(Cc2ccc(F)cc2)[C@H]2c3cc(C(=O)N4CCCC4)n(Cc4ccc(S(C)(=O)=O)cc4)c3C[C@H]2CN1C(=O)c1ccccc1`, the z-score was 1.09.
Turning to `COc1ccc(C#Cc2ccc3c(c2)[C@]2(C(=O)N3)[C@H](C(=O)Nc3nc4ccccc4s3)[C@H]3C(=O)O[C@H](c4ccccc4)[C@H](c4ccccc4)N3[C@@H]2c2ccc(O)cc2)cc1`, the z-score was 0.145.
Turning to `[N-]=[N+]=Nc1ccccc1[C@H]1OC(c2ccc(OCCCO)cc2)=N[C@@]1(CCS(=O)(=O)c1ccccc1)C(N)=O`, the z-score is 0.897.
For `CC(C)c1ccc(NN2C(C(O)c3ccc(B(O)O)cc3)C=CC3C(=O)N(c4ccccc4)C(=O)C32)cc1` (configuration not stated), the z-score was 1.12.
For `COC(=O)[C@@]1(Cc2ccc(F)cc2)[C@H]2c3cc(C(=O)N(C)C)n(Cc4ccccc4)c3C[C@H]2CN1C(=O)c1ccccc1`, the z-score was 0.976.
Regarding `[N-]=[N+]=Nc1ccccc1[C@@H]1OC(c2ccc(OCCCO)cc2)=N[C@]1(Cc1ccccc1)C(=O)N1CCOCC1`, the z-score is -0.0279.
In the case of `CN(C)C(=O)[C@]1(Cc2ccccc2N=[N+]=[N-])N=C(c2ccc(OCCCO)cc2)O[C@@H]1c1ccccc1N=[N+]=[N-]`, the z-score was 0.438.
For the compound `CC(C)NC(=O)[C@@]1(c2ccc([N+](=O)[O-])cc2)CC(=O)N(C2CCCCC2)[C@@H]1c1ccc(CO)cc1I`, the z-score was -0.0469.
`COCCOC(=O)N1C(=O)[C@@]2(c3cc(C#Cc4ccc(OC)cc4)ccc31)[C@H](c1ccc(OCCO)cc1)N1[C@H](c3ccccc3)[C@H](c3ccccc3)OC(=O)[C@H]1[C@@H]2C(=O)N1CCN(c2ncccn2)CC1`: the z-score is 1.9.
As to `CCC[C@@H]1C[C@@]1(CCC)[C@@H](NC(=O)c1ccccc1)c1cccc(Cl)c1`, the z-score was -0.195.
For `[N-]=[N+]=Nc1ccccc1[C@H]1OC(c2ccc(OCCCO)cc2)=N[C@@]1(CCS(=O)(=O)c1ccccc1)C(=O)NCC(O)CO` (some centres not stated), the z-score is 0.854.
